# Target: pT7_6His-AlfaTag-ZIF268 (human, UniProt P18146 335-423)
# Assay: PADIT-seq
# Conditions: dsDNA, one strand shown
row,Sequence,binding signal
1,CTCGAGGATATCAAGATCTGGCCTCGGCGCGTGGGCGGGAACCTCTAGCTAGCCGACTCACTATAGGGATAATCGCCCTGAGCAAAGACC,4.32 ± 0.0557 log2FC
2,CTCGAGGATATCAAGATCTGGCCTCGGCGCGCCACGCGGAACCTCTAGCTAGCCGACTCACTATAGGGATAATCGCCCTGAGCAAAGACC,0.0182 ± 0.0932 log2FC
3,CTCGAGGATATCAAGATCTGGCCTCGGCCGGTGGGCGGGAACCTCTAGCTAGCCGACTCACTATAGGGATAATCGCCCTGAGCAAAGACC,1.3 ± 0.0687 log2FC
4,CTCGAGGATATCAAGATCTGGCCTCGGCGCGTGGTGTGGAACCTCTAGCTAGCCGACTCACTATAGGGATAATCGCCCTGAGCAAAGACC,0.166 ± 0.105 log2FC
5,CTCGAGGATATCAAGATCTGGCCTCGGCACCTGGGCGGGAACCTCTAGCTAGCCGACTCACTATAGGGATAATCGCCCTGAGCAAAGACC,0.068 ± 0.0997 log2FC
6,CTCGAGGATATCAAGATCTGGCCTCGGCGCGTGGGATGGAACCTCTAGCTAGCCGACTCACTATAGGGATAATCGCCCTGAGCAAAGACC,2.17 ± 0.107 log2FC
7,CTCGAGGATATCAAGATCTGGCCTCGGCGCGTGGCGTGGAACCTCTAGCTAGCCGACTCACTATAGGGATAATCGCCCTGAGCAAAGACC,0.0995 ± 0.108 log2FC
8,CTCGAGGATATCAAGATCTGGCCTCGGCTACCCACGCGGAACCTCTAGCTAGCCGACTCACTATAGGGATAATCGCCCTGAGCAAAGACC,0.362 ± 0.0981 log2FC
9,CTCGAGGATATCAAGATCTGGCCTCGGCCGCCTCCGCGGAACCTCTAGCTAGCCGACTCACTATAGGGATAATCGCCCTGAGCAAAGACC,0.383 ± 0.0978 log2FC
10,CTCGAGGATATCAAGATCTGGCCTCGGCGCGTGGATGGGAACCTCTAGCTAGCCGACTCACTATAGGGATAATCGCCCTGAGCAAAGACC,0.000457 ± 0.106 log2FC
